Among all 2,400 compounds or so, fewer than 10 were called active. No rule for the calls is given here. A selection follows.
Target: Rac GTPase-activating protein 1 (Homo sapiens) (UniProt Q9H0H5)
Experiment: MgcRacGAP inhibitors via phosphate release, confirmation, orthogonal assay, biochemical, inorganic phosphate detection, Rac1 (AID 652142)
Conditions: MgcRacGAP/Rac1F28L GTP hydrolysis, Biomol green phosphate; active compounds read high; concentration not given here

Sequence of Rac GTPase-activating protein 1 (Homo sapiens) (Q9H0H5 whole entry, looked up): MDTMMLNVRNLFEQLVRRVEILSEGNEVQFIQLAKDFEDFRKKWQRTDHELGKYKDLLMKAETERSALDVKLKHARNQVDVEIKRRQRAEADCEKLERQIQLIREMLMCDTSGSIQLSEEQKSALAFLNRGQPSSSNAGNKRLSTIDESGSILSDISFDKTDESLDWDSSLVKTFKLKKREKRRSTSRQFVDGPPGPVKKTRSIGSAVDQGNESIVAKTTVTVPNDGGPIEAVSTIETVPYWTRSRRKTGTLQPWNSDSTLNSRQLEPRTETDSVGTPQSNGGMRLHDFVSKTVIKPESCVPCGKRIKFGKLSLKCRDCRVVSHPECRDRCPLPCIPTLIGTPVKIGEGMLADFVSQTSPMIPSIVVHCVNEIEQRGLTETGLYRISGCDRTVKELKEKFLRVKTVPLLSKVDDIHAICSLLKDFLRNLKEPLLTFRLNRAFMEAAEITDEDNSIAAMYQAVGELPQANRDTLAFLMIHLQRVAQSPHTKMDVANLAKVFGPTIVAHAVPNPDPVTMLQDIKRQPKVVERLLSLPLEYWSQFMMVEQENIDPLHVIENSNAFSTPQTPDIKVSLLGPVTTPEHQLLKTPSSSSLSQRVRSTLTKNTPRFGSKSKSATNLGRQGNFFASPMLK

SMILES	inhibition
CN(C)CCNc1ccc(CO)c2oc3ccc(O)cc3c(=O)c12	14.8% (inactive)
CN(C)c1ccc(/C=C/c2ccc3ccccc3[n+]2C)cc1	41% (inactive)
Oc1ccc(/C=C/c2ccc3ccccc3n2)cc1	35.5% (inactive)
O=C1/C(=C\c2ccc(O)cc2)SC(=S)N1/N=C/c1ccc(O)cc1	13.5% (inactive)
COc1ccccc1C(=O)N1CCN(Cc2cccnc2)CC1	19.7% (inactive)
CN(C)c1ccc(/C=C2/C[N+](C)(C)C/C(=C/c3ccc(N(C)C)cc3)C2=O)cc1	25.4% (inactive)
Cc1cc(O)ccc1NC(=O)c1ccccc1	36% (inactive)
Cc1cc(C)c2nc(C)cc(N/N=C/c3ccc(O)cc3)c2c1	41.9% (inactive)
COc1cc(/C=C2\SC(=S)N(Nc3ccccc3)C2=O)ccc1O	19.2% (inactive)
O=C(Oc1ccc(N(C(=O)c2ccncc2)S(=O)(=O)c2cccs2)cc1)c1ccncc1	26.2% (inactive)
CCOc1cc(/C=C2\C(=O)N(CCc3ccc(OC)c(OC)c3)C(C)=C2C(=O)OC)ccc1O	20.6% (inactive)
O=C(CN1CCN(c2ccc(O)cc2)CC1)NCC(=O)Nc1ccc(F)c(F)c1F	24.8% (inactive)
O=C(COc1ccccc1C(=O)N/N=C\c1ccc(O)c(O)c1)N/N=C/c1ccc(O)c(O)c1	8.94% (inactive)
COc1ccc(NC2CCCN(C(=O)c3ccc4[nH]c(C)c(C)c4c3)C2)cc1 (stereo not given)	17.9% (inactive)
COc1cc(/C=N/NC(=O)CCn2c3ccccc3c3ccccc32)ccc1O	21% (inactive)
COCCCNC1=C(C#N)C(=O)NC(c2cccs2)S1 (stereo not given)	40.4% (inactive)
CN(C)CCNc1ccc(CO)c2sc3ccc(O)cc3c(=O)c12	12.6% (inactive)
NC(CSS(=O)(=O)O)=NCCC12CC3CC(CC(O)(C3)C1)C2	34.4% (inactive)
C=CCn1c(SCC(=O)Nc2ccc(N(C)C)cc2)nnc1-c1cccc(C)c1	15.5% (inactive)
CCOc1cc(-c2nc3ccccc3s2)ccc1O	30.1% (inactive)
Oc1ccc(/C=N/Nc2nn3cnnc3c3ccccc23)cc1	25.8% (inactive)
Oc1ccc(/C=N/n2c(-c3ccco3)csc2=Nc2cccnc2)c(O)c1	23.8% (inactive)
Cc1ccc(S(=O)(=O)c2cc(Nc3ccccc3)ccc2O)cc1	11.6% (inactive)

SMILES	inhibition
Cc1cc(C)n(CC(O)CN2c3ccccc3Sc3ccccc32)n1 (stereo not given)	32.2% (inactive)
CC(C)C1=Nc2cccc3cccc(c23)N1	22.3% (inactive)
COc1nc(Nc2ccc(O)cc2)nc(OC(C(F)(F)F)C(F)(F)F)n1	18.1% (inactive)
Clc1cccc(N/N=C/c2ccc(N3CCOCC3)s2)c1	29.3% (inactive)
CCOC(=O)C1CCN(Cc2cn[nH]c2-c2ccccc2)CC1	27.9% (inactive)
CCOc1cc(/C=N/NC(=O)Nc2ccccc2)ccc1O	23.6% (inactive)
CCOc1cc(/C=C(\C#N)c2[nH]nc(N)c2C#N)ccc1O	29.6% (inactive)
Cc1cc(-c2ccccc2)nc(N/N=C/c2ccc(O)cc2)n1	18.1% (inactive)
CCOC(=O)C1=C(C)Nc2ccccc2S1	35.2% (inactive)
C=CCOc1ccccc1CN1CCCN(C)CC1	22.3% (inactive)
CCOc1cc(/C=C(\C#N)C(=O)NCC2CCCO2)ccc1O (stereo not given)	23.9% (inactive)
CN1C(=O)NC(c2ccc(O)cc2)C2=C1CN(c1ccc(O)cc1)C2=O (stereo not given)	24.1% (inactive)
Cc1ccnc(Nc2nc(-c3ccc(O)c(O)c3)cs2)c1	23.8% (inactive)
CCOC(=O)c1nc(Nc2ccc(Nc3ccccc3)cc2)c2ccccc2n1	32% (inactive)
Oc1ccc(NC(=S)N=Nc2c(O)[nH]c3ccc(Br)cc23)cc1	26.7% (inactive)
CCOC(=O)c1[nH]c2ccccc2c1NC(=S)Nc1cccc(C)c1C	18.1% (inactive)
CCN(CC)c1ccc(C(=C2C=CC(=[N+](CC)CC)C=C2)c2ccccc2)cc1	28% (inactive)
CC(C)N=c1scc(-c2ccco2)n1/N=C/c1ccc(O)c(O)c1	27.8% (inactive)
O=C1CSC(=S)N1Nc1ccccc1	17.3% (inactive)
CCc1cc(-c2n[nH]c(CCC(=O)O)c2-c2nc3ccccc3n2C)c(O)cc1O	30.8% (inactive)
Nc1nc(=S)c2[nH]c(=S)[nH]c2[nH]1	35.5% (inactive)
CC(C(=O)NCC(=O)Nc1ccc(F)c(F)c1F)N1CCN(c2ccc(O)cc2)CC1 (stereo not given)	20.8% (inactive)

Reference: PubChem BioAssay AID652142 (Molecular Libraries Program, Specialized Chemistry Center, …, 2013)
